Values without a mark were called inactive. The source made the active and inactive calls. Unless noted, the call rests on the fitted dose curve; in most records, active means well fitted curve in the direction sought with a large enough effect in the repeat runs; inconclusive means weak or mixed curves; inactive means no such curve, though single readings can be large; an effect the other way counts as inactive or inconclusive.

We go through 16 compounds from PubChem BioAssay (Tox21).

A short description of assay [1]: qHTS assay to test for compound auto fluorescence at 535 nm (green) in HEK293 cells (AID 720680).
Assay [2] can be described thus: qHTS assay to test for compound auto fluorescence at 460 nm (blue) in HEK293 cell free culture (AID 720681). The procedure, abridged:
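Blue fluorescence (Ex 405/Em 460 nm, triamterene-equivalent) was read immediately after pin transfer of compound or DMSO into medium (DMEM, 10% FBS) without cells.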

Assay [3] in a line: qHTS assay to test for compound auto fluorescence at 535 nm (green) in HEK293 cell free culture (AID 720682). The procedure, abridged: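 Cell-free medium (DMEM, 10% FBS) receives compound or DMSO by pintool. Plate read directly at Ex 485/Em 535 nm. Signal converted to fluorescein equivalency.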
Assay [4] in a line: qHTS assay to test for compound auto fluorescence at 590 nm (red) in HEK293 cell free culture (AID 720683). The procedure, abridged: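 Red-channel autofluorescence of compounds in culture medium (DMEM, 10% FBS), no cells, measured at 540/590 nm. Rose Bengal sodium is the reference fluorophore for equivalence.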
Assay [5] can be described thus: qHTS assay to test for compound auto fluorescence at 460 nm (blue) in HepG2 cell free culture (AID 720685). The procedure, abridged:
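Cell-free plates of MEM plus 10% FBS received 23 nL compound or DMSO vehicle; blue-channel (405/460 nm) intensity scored against triamterene as reference fluorophore.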

Assay [6] can be described thus: qHTS assay to test for compound auto fluorescence at 535 nm (green) in HepG2 cell free culture (AID 720686).
Assay [7] is described as follows: qHTS assay to test for compound auto fluorescence at 460 nm (blue) in HepG2 cells (AID 720687). The procedure, abridged: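 Blue-channel autofluorescence (Ex/Em 405/460 nm, triamterene-equivalent) was measured after 1 hr compound exposure at 37 C, 5% CO2. Cells were HepG2, plated overnight at 37 C in MEM plus 10% FBS.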
For assay [8], the target named is Glucocorticoid receptor (Homo sapiens) (UniProt P04150). As to the kind of experiment: qHTS assay to identify small molecule agonists of the glucocorticoid receptor (GR) signaling pathway (AID 720691; active means well fitted activation curve with a large enough effect in the signal ratio in the repeat runs, not every such curve was filed as active; inconclusive means weak or mixed curves, or effect the other way; inactive means no such curve, though single readings can be large or run the other way; the % refers to the signal ratio; further: potency means the concentration at half of the fitted maximal effect). The procedure, abridged: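 Compounds in DMSO, alongside positive controls, were added to GR-bla HeLa reporter cells and incubated 18 h at 37 C; GRE-driven beta-lactamase was detected by fluorescence after 2 h with FRET substrate at room temperature.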
Sequence of Glucocorticoid receptor (Homo sapiens) (P04150 whole entry, looked up): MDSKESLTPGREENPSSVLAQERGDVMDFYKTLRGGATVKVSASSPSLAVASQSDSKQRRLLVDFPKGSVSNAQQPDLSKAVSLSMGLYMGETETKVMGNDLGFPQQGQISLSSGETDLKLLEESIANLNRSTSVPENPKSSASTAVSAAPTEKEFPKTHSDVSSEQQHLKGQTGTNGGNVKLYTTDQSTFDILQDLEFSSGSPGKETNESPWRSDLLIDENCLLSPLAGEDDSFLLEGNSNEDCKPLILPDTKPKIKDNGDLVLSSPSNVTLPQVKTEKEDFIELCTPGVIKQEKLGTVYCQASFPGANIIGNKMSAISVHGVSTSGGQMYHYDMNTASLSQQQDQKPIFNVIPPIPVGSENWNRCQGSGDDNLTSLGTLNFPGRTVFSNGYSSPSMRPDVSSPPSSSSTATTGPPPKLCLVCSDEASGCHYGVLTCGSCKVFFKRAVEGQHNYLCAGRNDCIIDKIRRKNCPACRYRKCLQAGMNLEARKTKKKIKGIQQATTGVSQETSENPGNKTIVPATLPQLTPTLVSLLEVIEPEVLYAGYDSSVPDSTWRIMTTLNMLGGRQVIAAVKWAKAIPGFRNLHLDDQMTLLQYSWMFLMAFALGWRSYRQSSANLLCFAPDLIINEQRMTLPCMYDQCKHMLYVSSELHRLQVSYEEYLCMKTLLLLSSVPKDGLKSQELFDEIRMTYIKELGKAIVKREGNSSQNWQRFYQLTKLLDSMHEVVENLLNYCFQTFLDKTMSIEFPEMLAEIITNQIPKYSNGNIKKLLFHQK

Assay [9] shares this target. The assay can be described thus: qHTS assay to identify small molecule antagonists of the glucocorticoid receptor (GR) signaling pathway (AID 720692; active means well fitted inhibition curve with a large enough effect in the signal ratio in the repeat runs, not every such curve was filed as active; inconclusive means weak or mixed curves, or effect the other way; inactive means no such curve, though single readings can be large or run the other way; the % refers to the signal ratio; further: potency means the concentration at half of the fitted maximal effect). The procedure, abridged:
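In a 1536-well cell format, compounds were added 4 h after seeding GR-bla HeLa cells, together with dexamethasone at 5 nM final; reporter activity was measured by FRET-substrate fluorescence following 18 h at 37 C.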

A short description of assay [10]: qHTS assay to identify small molecule antagonists of the androgen receptor (AR) signaling pathway - cell viability counter screen (AID 743033; further: nearly all actives have a fitted effect of over 45% in size).
A short description of assay [11]: qHTS assay to identify small molecule antagonists of the androgen receptor (AR) signaling pathway using the MDA cell line - cell viability counter screen (AID 743041; further: nearly all actives have a fitted effect of over 45% in size). The procedure, abridged: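 Using the breast carcinoma line MDA-kb2 AR-luc, test chemicals were co-incubated with R1881 for 16 h; CellTiter-Fluor reagent, added at 15.5 h, provided a fluorescence measure of live cells.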

Assay [12] is described as follows: qHTS assay to identify small molecule antagonists of the glucocorticoid receptor (GR) signaling pathway - cell viability counter screen (AID 720693). Further: nearly all actives have a fitted effect of over 55% in size.
The nature of assay [13]: qHTS assay for identifying genotoxic compounds that show differential cytotoxicity against isogenic chicken DT40 cell lines with known DNA damage response pathways - wild type cell line (AID 743012). Further: nearly all actives have a fitted effect of over 60% in size. Further: potency means the concentration at half of the fitted maximal effect. The procedure, abridged: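 Viability of DNA repair-proficient chicken DT40 cells was assessed by CellTiter-Glo luminescence following 40 h compound exposure at 37 C/5% CO2.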

The nature of assay [14]: qHTS assay for identifying genotoxic compounds that show differential cytotoxicity against isogenic chicken DT40 cell lines with known DNA damage response pathways - Rev3 mutant cell line (AID 743014). Further: nearly all actives have a fitted effect of over 55% in size. Further: potency means the concentration at half of the fitted maximal effect.
A short description of assay [15]: qHTS assay for identifying genotoxic compounds that show differential cytotoxicity against isogenic chicken DT40 cell lines with known DNA damage response pathways - Rad54/Ku70 mutant cell line (AID 743015). Further: nearly all actives have a fitted effect of over 60% in size. Further: potency means the concentration at half of the fitted maximal effect.
In assay [16] the target is Androgen receptor (Homo sapiens) (UniProt P10275). As to the kind of experiment: qHTS assay to identify small molecule antagonists of the androgen receptor (AR) signaling pathway (AID 743035; active means well fitted inhibition curve with a large enough effect in the signal ratio in the repeat runs, not every such curve was filed as active; inconclusive means weak or mixed curves, or effect the other way; inactive means no such curve, though single readings can be large or run the other way; the % refers to the signal ratio; further: potency means the concentration at half of the fitted maximal effect). The procedure, abridged:
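Reporter HEK293 cells were exposed to compounds and R1881 overnight (16 h, 37C); beta-lactamase activity was then quantified by FRET fluorescence.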

For assay [17] the target is unchanged. The assay can be described thus: qHTS assay to identify small molecule agonists of the androgen receptor (AR) signaling pathway using the MDA cell line (AID 743040; further: nearly all actives have a fitted effect of over 20% in size; further: potency means the concentration at half of the fitted maximal effect). The procedure, abridged:
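Stable MMTV-luciferase reporter in MDA-kb2 cells; note the promoter carries GR as well as AR response elements. 16 h compound treatment, 37C, 0% CO2; ONE-Glo luminescence endpoint.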

Assay [18] has the same target. The assay can be described thus: qHTS assay to identify small molecule antagonists of the androgen receptor (AR) signaling pathway using the MDA cell line (AID 743042; further: nearly all actives have a fitted effect of over 55% in size). The procedure, abridged: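 Antagonist mode: compounds plus R1881 agonist added to MDA-kb2 AR-luc cells, incubated 16 h at 37C. Luciferase reporter luminescence quantified, with multiplexed CellTiter-Fluor readout for cell viability.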

Assay [19] shares this target. As to the kind of experiment: qHTS assay to identify small molecule agonists of the androgen receptor (AR) signaling pathway (AID 743036; active means well fitted activation curve with a large enough effect in the signal ratio in the repeat runs, with a control signal flat, not every such curve was filed as active; inconclusive means weak or mixed curves, or effect the other way; inactive means no such curve, though single readings can be large or run the other way; the % refers to the signal ratio). The procedure, abridged: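 AR-bla HEK293 cells, 2,000/well; 4 h preincubation 37C/5% CO2; compound (DMSO) 16 h at 37C; LiveBLAzer B/G FRET substrate 2 h RT; fluorescence intensity read-out.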
A short description of assay [20]: qHTS assay to test for compound auto fluorescence at 590 nm (red) in HepG2 cell free culture (AID 720684). The procedure, abridged: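 No cells present: MEM + 10% FBS only. Compound pinned in, red label read (540/590 nm). Activity = fluorescence equivalent to Rose Bengal sodium.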
On the % scale 0 is the no-effect control and ±100 the full control effect.

Sequence of Androgen receptor (Homo sapiens) (P10275 whole entry, looked up): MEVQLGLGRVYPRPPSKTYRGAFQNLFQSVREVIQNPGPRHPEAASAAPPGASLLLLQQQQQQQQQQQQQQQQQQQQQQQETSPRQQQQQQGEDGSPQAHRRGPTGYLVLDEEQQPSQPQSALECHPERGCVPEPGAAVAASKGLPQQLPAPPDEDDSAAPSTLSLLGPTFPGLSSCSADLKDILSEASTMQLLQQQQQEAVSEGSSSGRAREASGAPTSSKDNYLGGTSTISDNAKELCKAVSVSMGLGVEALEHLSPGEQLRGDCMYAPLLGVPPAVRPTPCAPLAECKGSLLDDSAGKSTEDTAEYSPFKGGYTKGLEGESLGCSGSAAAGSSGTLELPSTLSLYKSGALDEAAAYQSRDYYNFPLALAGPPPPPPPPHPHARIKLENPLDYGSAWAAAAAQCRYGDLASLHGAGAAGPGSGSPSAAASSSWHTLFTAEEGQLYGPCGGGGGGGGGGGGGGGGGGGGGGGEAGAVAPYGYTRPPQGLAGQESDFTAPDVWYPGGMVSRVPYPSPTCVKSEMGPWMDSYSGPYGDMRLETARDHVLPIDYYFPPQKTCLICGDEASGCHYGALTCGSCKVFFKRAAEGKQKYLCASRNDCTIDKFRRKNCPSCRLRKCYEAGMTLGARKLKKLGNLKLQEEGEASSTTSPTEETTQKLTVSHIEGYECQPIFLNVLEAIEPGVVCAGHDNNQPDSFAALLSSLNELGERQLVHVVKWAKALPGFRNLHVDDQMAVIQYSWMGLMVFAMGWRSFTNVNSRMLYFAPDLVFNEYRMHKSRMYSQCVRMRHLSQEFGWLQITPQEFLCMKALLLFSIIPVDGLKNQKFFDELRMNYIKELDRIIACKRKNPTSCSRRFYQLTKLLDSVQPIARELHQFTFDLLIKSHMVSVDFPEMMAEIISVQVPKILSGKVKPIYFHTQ

Regarding `O=Cc1ccccc1[N+](=O)[O-]`, the result in assay [1], in [3], in assay [4], in assay [6] and in assay [10] was inactive. For the same compound, the Potency entry in assay [2], in assay [5], in [7], in assay [8], in assay [9] and in [11] was “inactive” in each case.
As to `C=C(C)C(=O)OCCCCCCCCCCCCCCCCCC`, the fluorescence, % of fluorescein in assay [1] is 0.0795% [at 18.6 µM]. For the same compound, the fluorescence, % of fluorescent control in [2] was -0.0848% [at 18.6 µM]; in [4], -0.0264% [at 18.6 µM]; in assay [5], -0.0261% [at 18.6 µM]; in [7], 0.214% [at 18.6 µM]. For the same compound, the activity change in assay [3] was -0.0033% [at 18.6 µM]. Further, the Potency result in assay [8], in [9], in assay [13], in [14], in assay [15] and in [11] was “inactive” in each case. Moreover, the outcome in assay [12] and in assay [10] was inactive.
As to `CN(C)C(=O)Nc1ccccc1`, the compound was classed as inactive in assay [1], in assay [3], in [4], in assay [6] and in [10]. Also, the Potency entry in assay [2], in assay [5], in assay [7], in assay [13], in assay [14] and in [15] was “inactive” throughout. In assay [11], the Potency result was “inactive”.
Turning to `COC(=O)C1=C(C)NC(C)=C(C(=O)OCC(C)=O)C1c1ccccc1[N+](=O)[O-]` (stereo not drawn), the call in assay [1], in [3], in assay [4] and in assay [6] was inactive. Also, the Potency result in assay [2], in [5], in assay [7] and in [8] was “inactive” throughout. The Potency was 21.3 µM (active) in assay [9], 5.96 µM (active) in assay [13], 11.9 µM (active) in assay [14] and 10.6 µM (active) in [15].
On to `CCCC(=O)O[C@]1(C(=O)CCl)[C@@H](C)C[C@H]2[C@@H]3CCC4=CC(=O)C=C[C@]4(C)[C@@]3(F)C(=O)C[C@@]21C`, for which the call in assay [1], in assay [3], in assay [4], in [6], in assay [12] and in assay [10] was inactive. Moreover, the call in assay [18] was inactive. Moreover, the Potency entry in assay [2], in assay [5] and in assay [7] was “inactive” each time. For the same compound, the Potency is 0.0239 µM [inconclusive] (active) in assay [8]; 6.68 µM (active) in assay [13]; 7.5 µM (active) in assay [14]; 13.3 µM (active) in [15]; 7.56 µM (active) in [16]; 6 nM (active) in assay [17].
As to `c1ccc(SCCSc2ccccc2)cc1`, the compound was called inactive in assay [1], in assay [3], in [4], in assay [6], in assay [12] and in assay [10]. Besides, the compound was called inactive in assay [19] and in [18]. The Potency entry in assay [2], in assay [5], in assay [7], in assay [13], in assay [14] and in assay [15] was “inactive” in each case. Moreover, the Potency entry in assay [16], in assay [17] and in assay [11] was “inactive” throughout.
For the compound `CCN(CC)C(=O)c1ccc(O)c(OC)c1`, the compound was called inactive in assay [1], in assay [3], in [4], in assay [6], in [12] and in [10]. The Potency entry in assay [2], in assay [5], in assay [7], in assay [8], in [9] and in assay [13] was “inactive” in each case. Besides, the Potency result in assay [14], in [15] and in assay [11] was “inactive” throughout.
`CCCCCCCCCCC1CO1` (stereo not drawn): the compound was classed as inactive in assay [1], in assay [3], in assay [4], in assay [6] and in [10]. For the same compound, the Potency entry in [2], in assay [5], in [7] and in [11] was “inactive” throughout. For the same compound, the Potency was 61.1 µM (active) in [13] and 68.6 µM (active) in assay [14].
As to `NCCN1CCNC1=O`, the compound was called inactive in assay [1], in assay [3], in [4], in assay [6], in [12] and in [10]. The Potency entry in assay [2], in [5], in [7], in assay [8], in assay [9] and in [13] was “inactive” each time. Besides, the Potency result in assay [15] and in assay [11] was “inactive” in each case.
For the compound `C[C@H](O)C(=O)Nc1c(I)c(C(=O)NC(CO)CO)c(I)c(C(=O)NC(CO)CO)c1I`, in [1], the fluorescence, % of fluorescein is -0.048% [at 18.6 µM]. Also, the fluorescence, % of fluorescent control in assay [2] was -0.108% [at 18.6 µM]; in assay [4], 0.0628% [at 18.6 µM]; in assay [5] it was -0.0806% [at 18.6 µM]; in [7] it was -0.0019% [at 18.6 µM]. Moreover, in assay [3], the activity change was 0.0506% [at 18.6 µM]. Further, the fluorescence, % of fluorescein control in [6] was -0.0219% [at 18.6 µM]. In assay [8], the Potency was 6.44 µM (active). Moreover, the compound was called inactive in [12]. Besides, the Potency result in assay [13], in [14], in [15] and in assay [11] was “inactive” throughout.
With `C=CCSCC1Nc2cc(Cl)c(S(N)(=O)=O)cc2S(=O)(=O)N1` (stereo not drawn), the call in [1], in assay [3], in assay [4], in assay [6] and in assay [10] was inactive. Further, the Potency result in assay [2], in assay [5], in assay [7], in [8], in assay [9] and in assay [13] was “inactive” each time. The Potency entry in assay [11] was “inactive”.
Take `CCCCOCC(C)OCC(C)O` (stereo not drawn): the Potency entry in assay [2], in assay [5], in assay [7], in assay [13], in assay [14] and in assay [11] was “inactive” throughout. Besides, the compound was classed as inactive in assay [3], in assay [4], in assay [20], in [12] and in assay [10].
On to `OCC(CO)(CO)COCC(CO)(CO)CO`, for which the Potency result in assay [2], in assay [5], in assay [7], in [13], in assay [14] and in [15] was “inactive” each time. The Potency result in [11] was “inactive”. The outcome in [3], in assay [4], in assay [20], in assay [6], in [12] and in [10] was inactive.
For `OCCCCCCO`, the Potency entry in assay [2], in assay [5], in [7], in assay [8], in [13] and in assay [14] was “inactive” throughout. Also, the Potency entry in assay [15] and in [11] was “inactive” in each case. The call in assay [3], in assay [4], in assay [20], in assay [6] and in [10] was inactive.
With `O=C(O)Cc1cc(I)c(Oc2cc(I)c(O)c(I)c2)c(I)c1`, the Potency result in assay [2], in assay [5], in [7], in [8], in assay [13] and in assay [14] was “inactive” throughout. The Potency result in assay [15] and in assay [11] was “inactive” in each case. In addition, the call in assay [3], in [4], in [20], in assay [6], in assay [12] and in [10] was inactive. Also, the Potency in assay [9] is 10.7 µM (active).
With `CC(C)(O)C(=O)c1ccc(OCCO)cc1`, the Potency entry in assay [2], in [5], in assay [7], in assay [8], in [9] and in assay [13] was “inactive” throughout. Also, the Potency result in [14], in assay [15] and in assay [11] was “inactive” each time. For the same compound, the compound was called inactive in assay [3], in assay [4], in assay [6], in [12] and in assay [10].
